Reference: PubChem BioAssay (EPA / NIEHS)
Inconclusive results are not listed. Active and inactive are the calls of the source. The calls were made as follows, unless noted: active = hit-call score of the fitted dose curve at least 0.9, where 1 is the maximum; inconclusive = response in the unintended direction; inactive = score below 0.9.

Assays:
[1] = biological target: Agonist Androgen Response Element (ARE), AR (gene 367) (UniProt P10275); assay: OT_AR_ARELUC_AG_1440: Odyssey Thera (OT) 24-hour CHO-K1 Luciferase Assay for Agonist Androgen Response Element (ARE) (AID 2283379)
Outline: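 Agonist mode, 24 h exposure in CHO-K1 ARE-luciferase cells; values reflect luminescence induction over vehicle.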

[2] = biological target: Estrogen receptor beta (Homo sapiens) (UniProt Q92731); assay: OT_ER_ERbERb_1440: Odyssey Thera (OT) 24-hour HEK293T Protein-Complementation Assay for Estrogen Receptor-beta/-beta Homodimer (AID 2283380);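 also: fluorescence gain from ER beta LBD homodimer complementation read by laser scanning cytometry; scored as signal increase over DMSO baseline for both agonists and antagonists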
Outline: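 Fluorescence increase, nuclear for agonists or whole-cell for antagonists, relative to DMSO vehicle, quantified by laser scanning cytometer after fixation and Draq5 staining. Readout from 24 h treatment of HEK293T cells carrying complementation-paired ER beta LBD (aa 310-547).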

[3] = biological target: Estrogen receptor (Homo sapiens) (UniProt P03372); assay: OT_ERa_GFPERaERE_0120: Odyssey Thera (OT) 2-hour HeLa Transcription Induction Assay for Estrogen Receptor (AID 2283382)
Outline: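 Measures ESR1 pathway reporter gain-of-signal in HeLa cells after a 2-hour treatment, detected as fluorescent protein induction by microscopy, DMSO as baseline.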

[4] = biological target: Bile acid receptor (Homo sapiens) (UniProt Q96RI1); assay: OT_FXR_FXRSRC1_0480: Odyssey Thera (OT) 8-hour HEK293T Protein-Complementation Assay for Farnesoid X receptor/SRC-1 Co-activator (AID 2283383)
Outline: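 Co-activator recruitment to FXR was measured in living HEK293T cells, where interaction of the two fused partners restored an active fluorescent reporter. Signal gain after 8 h treatment was referenced to DMSO.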

[5] = biological target: Peroxisome proliferator-activated receptor gamma (Homo sapiens) (UniProt P37231); assay: OT_PPARg_PPARgSRC1_0480: Odyssey Thera (OT) 8-hour Protein-Complementation Assay for Peroxisome Proliferator-activated Receptor Gamma / SRC-1 Co-activator (AID 2283387);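 also: nuclear to cytoplasmic split Venus YFP fluorescence ratio reporting PPARg SRC-1 interaction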
Outline: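 Read-out: 488 nm N/C fluorescence ratio from complemented Venus YFP fragments, ≥350 cells per image, gain-of-signal fitted against DMSO baseline. Fusions of PPARg/SRC-1 with IFP1/IFP2 expressed transiently in HEK293T; compounds applied 8 h.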

[6] = biological target: Peroxisome proliferator-activated receptor gamma (Homo sapiens) (UniProt P37231); assay: OT_PPARg_PPARgSRC1_1440: Odyssey Thera (OT) 24-hour Protein-Complementation Assay for Peroxisome Proliferator-activated Receptor Gamma/ SRC-1 Co-activator (AID 2283388);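 also: nuclear to cytoplasmic ratio of reconstituted Venus YFP fluorescence in fixed imaged cells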
Outline: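 Readout: nuclear-to-cytoplasmic 488 nm fluorescence ratio, ≥350 cells per image, 8 images per well, after 24 h compound exposure of HEK293T expressing PPARg/SRC-1 split-YFP fusions. Activity fitted in positive direction against DMSO.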

[7] = biological target: mouse Estrogen Receptor alpha (Era), Esr1 (gene 13982) (UniProt P19785); assay: NVS_NR_mERa: NovaScreen (NVS) Nuclear Receptor Binding Assay for mouse Estrogen Receptor alpha (Era) (AID 2283378);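 also: hit means loss of bound radioligand signal relative to DMSO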
Outline: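 Filter scintillation counts of bound radioligand, measured 18 h post-dose, gave the readout; decreased signal relative to DMSO controls indicated displacement from mouse Era. Primary screen ran in duplicate at 25 uM; active chemicals were retested across concentrations.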

[8] = biological target: Bile acid receptor (Homo sapiens) (UniProt Q96RI1); assay: OT_FXR_FXRSRC1_1440: Odyssey Thera (OT) 24-hour HEK293T Protein-Complementation Assay for Farnesoid X receptor/SRC-1 Co-activator (AID 2283384)
Outline: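 Cell-based binding reporter: interaction of FXR with SRC-1 brings reporter fragments together, giving a fluorescence signal read 24 h after dosing of HEK293T cells.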

[9] = biological target: Retinoic acid receptor RXR-alpha (Homo sapiens) (UniProt P19793); assay: OT_NURR1_NURR1RXRa_0480: Odyssey Thera (OT) 8-hour HEK293T Protein Complementation Assay for Nurr1/retinoid X receptor (RXR) (AID 2283385)
Outline: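 Compounds are applied to HEK293T cells carrying Nurr1 and RXRα linked to reporter fragments. After 8 h, fluorescence intensity reports heterodimer formation, with DMSO as baseline.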

[10] = biological target: Retinoic acid receptor RXR-alpha (Homo sapiens) (UniProt P19793); assay: OT_NURR1_NURR1RXRa_1440: Odyssey Thera (OT) 24-hour HEK293T Protein Complementation Assay for Nurr1/retinoid X receptor (RXR) (AID 2283386)
Outline: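 Measured as fluorescence from a reconstituted split reporter, this 24 h HEK293T complementation assay scores compound-induced gain of Nurr1/RXRα association relative to DMSO.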

[11] = CEETOX_H295R_11DCORT: CeeTox H295R High-throughput Steroidogenesis Assay for 11-Deoxycortisol (11DCORT) (AID 2283432; active = hit-call score of the fitted dose curve at least 0.9, where 1 is the maximum; inactive = score below 0.9;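 as to AC50: human adrenal H295R cells prestimulated with 10 µM forskolin for 48 h; 11-deoxycortisol secreted into the medium measured by LC-MS/MS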); conditions: actives raise or lower the signal
Outline: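 H295R cells; 10 uM forskolin prestim 48 h; compound in 0.1% DMSO 48 h; media extracted with MTBE; 11-deoxycortisol by LC-MS/MS, 7-point standard curve; gain/loss vs DMSO baseline; viability by MTT in same wells.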

[12] = CEETOX_H295R_OHPREG: CeeTox H295R High-throughput Steroidogenesis Assay for OH-Pregnenolone (OHPREG) (AID 2283434; active = hit-call score of the fitted dose curve at least 0.9, where 1 is the maximum; inactive = score below 0.9); conditions: actives raise or lower the signal
Outline: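 Hormone levels in spent medium were measured by tandem mass spectrometry following liquid-liquid extraction. Cells (H295R) had been forskolin-stimulated (10 uM, 48 h) before a 48 h chemical exposure at 0.1% DMSO, with activity fitted in both directions against DMSO.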

[13] = CEETOX_H295R_OHPROG: CeeTox H295R High-throughput Steroidogenesis Assay for OH-Progesterone (OHPROG) (AID 2283435; active = hit-call score of the fitted dose curve at least 0.9, where 1 is the maximum; inactive = score below 0.9;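 as to AC50: human adrenal H295R cells primed 48 h with 10 µM forskolin; 17alpha-hydroxyprogesterone secreted into medium measured by HPLC-MS/MS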); conditions: actives raise or lower the signal
Outline: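 Secreted 17alpha-hydroxyprogesterone is read by tandem MS from media of forskolin-primed H295R cells dosed with chemical for 48 h. Activity is fitted in both directions against DMSO baseline; cytotoxic concentrations are re-tested diluted.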

[14] = CEETOX_H295R_ANDR: CeeTox H295R High-throughput Steroidogenesis Assay for Androstenedione (ANDR) (AID 2283436; active = hit-call score of the fitted dose curve at least 0.9, where 1 is the maximum; inactive = score below 0.9;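 also: human H295R adrenal cells exposed for 48 h with androstenedione measured in medium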); conditions: actives raise or lower the signal
Outline: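 Read-out is androstenedione secreted into medium, measured by tandem mass spectrometry after liquid-liquid extraction. Cells were H295R, dosed for 48 h per modified OECD 456; activity fitted in both directions relative to DMSO.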

[15] = CEETOX_H295R_CORTIC: CeeTox H295R High-throughput Steroidogenesis Assay for Corticosterone (CORTIC) (AID 2283437; active = hit-call score of the fitted dose curve at least 0.9, where 1 is the maximum; inactive = score below 0.9;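 also: corticosterone secreted into medium quantified by mass spectrometry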); conditions: actives raise or lower the signal
Outline: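 Corticosterone secreted into medium is measured by reverse-phase HPLC with tandem MS following liquid-liquid extraction. Cells are forskolin-stimulated (10 uM, 48 h) before 48 h test exposure; activity fitted in both directions against DMSO.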

[16] = CEETOX_H295R_CORTISOL: CeeTox H295R High-throughput Steroidogenesis Assay for Cortisol (AID 2283438; active = hit-call score of the fitted dose curve at least 0.9, where 1 is the maximum; inactive = score below 0.9;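 also: cortisol secreted into medium quantified by LC-MS/MS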); conditions: actives raise or lower the signal
Outline: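 Human adrenocortical H295R cells (passage ≤10) received test chemicals for 48 h after forskolin priming. Secreted cortisol was measured by LC-MS/MS.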

[17] = CEETOX_H295R_DOC: CeeTox H295R High-throughput Steroidogenesis Assay for DOC (AID 2283439; active = hit-call score of the fitted dose curve at least 0.9, where 1 is the maximum; inactive = score below 0.9); conditions: actives raise or lower the signal
Outline: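 Secreted DOC was quantified from H295R media by HPLC-MS/MS after 48 h chemical exposure following 48 h forskolin (10 uM) prestimulation. Values were fitted in both directions relative to DMSO, the negative control and baseline.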

[18] = CEETOX_H295R_ESTRADIOL: CeeTox H295R High-throughput Steroidogenesis Assay for Estradiol (AID 2283440; active = hit-call score of the fitted dose curve at least 0.9, where 1 is the maximum; inactive = score below 0.9;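 also: estradiol secreted into medium quantified by LC-MS/MS after dansyl derivatisation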); conditions: actives raise or lower the signal
Outline: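 H295R, 48 h forskolin (10 uM) prestim → 48 h compound, 0.1% DMSO final. Estradiol in medium: MTBE extraction, dansyl chloride derivatization, LC-MS/MS. Fit bidirectional vs DMSO baseline; MTT viability in same wells.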

[19] = biological target: rat Serotonin Transporter (SERT), Slc6a4 (gene 25553) (UniProt P31652); assay: NVS_TR_rSERT: NovaScreen (NVS) Transporter Assay for rat Serotonin Transporter (SERT) (AID 2283375)
Outline: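 Radioligand displacement, filter scintillation readout; rat forebrain membrane prep, 1 h post-dose. Single-conc 25 uM duplicate screen, then concentration-response on actives. Loss of signal vs DMSO baseline.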

Measured: AC50

rat Serotonin Transporter (SERT), Slc6a4 (gene 25553), sequence (P31652 whole entry, looked up): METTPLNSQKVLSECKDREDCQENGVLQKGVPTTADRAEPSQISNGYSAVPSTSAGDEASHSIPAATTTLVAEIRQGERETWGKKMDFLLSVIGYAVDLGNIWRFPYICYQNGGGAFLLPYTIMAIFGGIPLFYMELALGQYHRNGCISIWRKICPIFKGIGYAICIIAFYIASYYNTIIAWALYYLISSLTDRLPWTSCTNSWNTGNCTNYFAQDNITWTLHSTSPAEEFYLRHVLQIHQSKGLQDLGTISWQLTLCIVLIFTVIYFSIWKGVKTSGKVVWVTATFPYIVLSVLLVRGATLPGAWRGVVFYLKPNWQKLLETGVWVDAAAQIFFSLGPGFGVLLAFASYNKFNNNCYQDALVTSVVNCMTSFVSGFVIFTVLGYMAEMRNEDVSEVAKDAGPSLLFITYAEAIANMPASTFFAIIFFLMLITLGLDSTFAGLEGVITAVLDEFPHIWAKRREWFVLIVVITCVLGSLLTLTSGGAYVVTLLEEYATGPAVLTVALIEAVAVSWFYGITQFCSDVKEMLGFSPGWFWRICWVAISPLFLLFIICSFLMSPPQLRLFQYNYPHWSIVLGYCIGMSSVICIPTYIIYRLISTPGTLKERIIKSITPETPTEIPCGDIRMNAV
Estrogen receptor (Homo sapiens), sequence (P03372 whole entry, looked up): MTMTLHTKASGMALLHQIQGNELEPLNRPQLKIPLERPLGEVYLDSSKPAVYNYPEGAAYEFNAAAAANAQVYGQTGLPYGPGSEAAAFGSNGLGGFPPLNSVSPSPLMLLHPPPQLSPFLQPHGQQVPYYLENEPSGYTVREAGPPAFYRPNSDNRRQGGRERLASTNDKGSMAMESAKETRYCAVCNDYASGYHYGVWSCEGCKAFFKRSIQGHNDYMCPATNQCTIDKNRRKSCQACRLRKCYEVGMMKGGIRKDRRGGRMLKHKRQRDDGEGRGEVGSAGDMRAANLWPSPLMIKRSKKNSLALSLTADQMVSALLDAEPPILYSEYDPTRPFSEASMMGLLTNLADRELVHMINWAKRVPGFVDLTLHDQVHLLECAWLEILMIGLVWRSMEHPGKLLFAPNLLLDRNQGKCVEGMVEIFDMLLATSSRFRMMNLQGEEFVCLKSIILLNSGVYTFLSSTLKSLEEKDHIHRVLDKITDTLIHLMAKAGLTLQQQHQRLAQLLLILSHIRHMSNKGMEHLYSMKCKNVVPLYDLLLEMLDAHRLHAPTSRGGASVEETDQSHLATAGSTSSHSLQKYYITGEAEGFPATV
Retinoic acid receptor RXR-alpha (Homo sapiens), sequence (P19793 whole entry, looked up, the tested form may be a part): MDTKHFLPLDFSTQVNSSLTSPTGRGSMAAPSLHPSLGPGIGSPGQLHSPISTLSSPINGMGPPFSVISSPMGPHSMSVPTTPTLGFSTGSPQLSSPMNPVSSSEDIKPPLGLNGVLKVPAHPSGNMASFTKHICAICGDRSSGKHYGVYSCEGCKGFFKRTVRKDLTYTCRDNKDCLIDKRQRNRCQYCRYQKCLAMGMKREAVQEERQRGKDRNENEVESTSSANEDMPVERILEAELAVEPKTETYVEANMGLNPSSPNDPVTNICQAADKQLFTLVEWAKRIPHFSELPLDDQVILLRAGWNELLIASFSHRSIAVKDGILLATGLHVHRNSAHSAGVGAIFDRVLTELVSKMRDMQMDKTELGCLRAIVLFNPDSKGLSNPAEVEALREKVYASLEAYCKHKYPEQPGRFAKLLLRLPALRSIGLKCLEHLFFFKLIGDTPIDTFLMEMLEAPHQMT
Agonist Androgen Response Element (ARE), AR (gene 367), sequence (P10275 whole entry, looked up): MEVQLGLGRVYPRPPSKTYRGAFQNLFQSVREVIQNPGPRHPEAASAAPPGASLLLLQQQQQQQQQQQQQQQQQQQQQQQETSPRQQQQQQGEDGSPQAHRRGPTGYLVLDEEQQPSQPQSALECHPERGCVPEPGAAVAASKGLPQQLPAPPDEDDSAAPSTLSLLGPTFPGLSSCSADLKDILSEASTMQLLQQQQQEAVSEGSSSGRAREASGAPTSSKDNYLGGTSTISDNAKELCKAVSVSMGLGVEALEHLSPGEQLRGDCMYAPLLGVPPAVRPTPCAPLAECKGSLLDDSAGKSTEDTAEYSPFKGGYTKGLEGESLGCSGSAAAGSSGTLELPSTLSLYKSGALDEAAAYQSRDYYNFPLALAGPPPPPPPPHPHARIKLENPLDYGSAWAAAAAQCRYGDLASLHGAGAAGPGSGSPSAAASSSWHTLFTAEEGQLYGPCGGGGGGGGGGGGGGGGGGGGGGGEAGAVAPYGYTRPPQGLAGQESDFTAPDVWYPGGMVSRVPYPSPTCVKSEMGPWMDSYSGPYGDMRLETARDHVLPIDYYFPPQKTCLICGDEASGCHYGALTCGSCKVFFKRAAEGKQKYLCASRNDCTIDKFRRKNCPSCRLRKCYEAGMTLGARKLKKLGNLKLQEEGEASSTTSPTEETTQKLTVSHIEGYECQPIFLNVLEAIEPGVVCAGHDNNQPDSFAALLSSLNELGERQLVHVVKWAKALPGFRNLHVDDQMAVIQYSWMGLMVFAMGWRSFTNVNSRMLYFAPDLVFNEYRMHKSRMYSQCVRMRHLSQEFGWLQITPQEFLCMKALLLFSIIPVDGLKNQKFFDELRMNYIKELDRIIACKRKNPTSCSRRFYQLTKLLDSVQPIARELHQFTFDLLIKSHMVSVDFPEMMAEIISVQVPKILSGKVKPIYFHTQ
Peroxisome proliferator-activated receptor gamma (Homo sapiens), sequence (P37231 whole entry, looked up, the tested form may be a part): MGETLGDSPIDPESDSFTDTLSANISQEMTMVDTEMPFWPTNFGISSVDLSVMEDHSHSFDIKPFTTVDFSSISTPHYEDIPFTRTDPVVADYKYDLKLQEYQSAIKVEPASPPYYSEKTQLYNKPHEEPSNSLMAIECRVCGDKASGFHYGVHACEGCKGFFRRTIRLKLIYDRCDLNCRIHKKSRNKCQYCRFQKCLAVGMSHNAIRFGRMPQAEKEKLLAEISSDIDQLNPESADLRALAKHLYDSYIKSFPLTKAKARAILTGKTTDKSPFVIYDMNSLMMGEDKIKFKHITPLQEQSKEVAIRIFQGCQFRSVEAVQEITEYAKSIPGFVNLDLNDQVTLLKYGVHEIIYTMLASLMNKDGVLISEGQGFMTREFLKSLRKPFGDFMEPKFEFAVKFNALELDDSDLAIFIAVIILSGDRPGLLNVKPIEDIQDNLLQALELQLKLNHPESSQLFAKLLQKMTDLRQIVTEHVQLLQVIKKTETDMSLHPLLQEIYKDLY
Estrogen receptor beta (Homo sapiens), sequence (Q92731 whole entry, looked up, the tested form may be a part): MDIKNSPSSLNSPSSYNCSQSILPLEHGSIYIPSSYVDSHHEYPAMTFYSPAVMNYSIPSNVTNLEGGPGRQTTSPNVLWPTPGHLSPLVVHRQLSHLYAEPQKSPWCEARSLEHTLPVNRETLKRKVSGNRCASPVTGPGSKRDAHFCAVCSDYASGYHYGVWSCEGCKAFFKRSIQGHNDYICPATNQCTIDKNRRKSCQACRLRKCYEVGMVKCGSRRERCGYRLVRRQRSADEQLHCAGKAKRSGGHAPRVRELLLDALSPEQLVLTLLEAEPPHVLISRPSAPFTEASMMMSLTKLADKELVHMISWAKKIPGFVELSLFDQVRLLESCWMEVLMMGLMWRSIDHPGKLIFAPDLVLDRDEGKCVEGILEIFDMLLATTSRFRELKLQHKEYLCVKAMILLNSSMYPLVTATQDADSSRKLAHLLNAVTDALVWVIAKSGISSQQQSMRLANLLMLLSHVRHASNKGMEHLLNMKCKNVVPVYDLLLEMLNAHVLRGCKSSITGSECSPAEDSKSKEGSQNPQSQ
mouse Estrogen Receptor alpha (Era), Esr1 (gene 13982), sequence (P19785 whole entry, looked up): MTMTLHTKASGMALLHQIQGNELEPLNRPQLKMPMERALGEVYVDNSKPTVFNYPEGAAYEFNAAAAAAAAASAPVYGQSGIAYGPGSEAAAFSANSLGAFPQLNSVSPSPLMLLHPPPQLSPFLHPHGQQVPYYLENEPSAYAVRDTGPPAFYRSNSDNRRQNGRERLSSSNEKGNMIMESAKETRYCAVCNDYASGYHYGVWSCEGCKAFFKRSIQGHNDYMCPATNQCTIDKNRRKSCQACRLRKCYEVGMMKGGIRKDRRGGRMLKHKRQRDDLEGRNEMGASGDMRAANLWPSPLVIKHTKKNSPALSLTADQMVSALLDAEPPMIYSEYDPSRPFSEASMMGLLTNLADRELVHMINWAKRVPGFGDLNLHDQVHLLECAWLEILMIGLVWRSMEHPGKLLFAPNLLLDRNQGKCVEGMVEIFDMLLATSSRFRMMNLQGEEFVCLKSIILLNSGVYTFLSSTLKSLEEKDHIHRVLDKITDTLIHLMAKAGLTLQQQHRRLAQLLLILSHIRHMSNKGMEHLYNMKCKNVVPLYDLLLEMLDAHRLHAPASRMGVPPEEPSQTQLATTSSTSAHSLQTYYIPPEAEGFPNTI
Bile acid receptor (Homo sapiens), sequence (Q96RI1 whole entry, looked up, the tested form may be a part): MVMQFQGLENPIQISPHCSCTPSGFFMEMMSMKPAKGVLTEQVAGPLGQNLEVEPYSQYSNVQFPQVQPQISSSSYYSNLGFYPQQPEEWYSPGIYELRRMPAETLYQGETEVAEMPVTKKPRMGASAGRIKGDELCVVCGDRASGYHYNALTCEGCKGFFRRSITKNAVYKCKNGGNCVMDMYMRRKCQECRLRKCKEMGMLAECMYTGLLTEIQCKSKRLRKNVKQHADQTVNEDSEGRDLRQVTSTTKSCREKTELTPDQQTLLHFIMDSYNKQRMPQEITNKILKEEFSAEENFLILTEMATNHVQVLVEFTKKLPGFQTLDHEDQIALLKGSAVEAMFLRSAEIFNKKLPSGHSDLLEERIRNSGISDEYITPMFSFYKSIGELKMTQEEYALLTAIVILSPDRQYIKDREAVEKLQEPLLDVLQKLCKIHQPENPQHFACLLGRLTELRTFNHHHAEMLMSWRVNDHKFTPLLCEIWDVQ

OCC1CCCO1 (configuration not stated)
inactive: [1] | [2] | [3] | [4] | [5] | [6]

CCCCCCCCCc1ccc(OCCO)cc1
active: [1] 0.238 µM | [2] 4.63 µM | [4] 4.7 µM | [8] 28.8 µM | [10] 32.9 µM
inactive: [7] | [3] | [9] | [5] | [6] | [11] | [12] | [13] | [14] | [15] | [16] | [17] | [18]

CCN(CC)c1ccc2c(c1)Oc1cc(N(CC)CC)ccc1C21OC(=O)c2ccccc21
active: [19] 8.16 µM

CCCCCCCC/C=C\CCCCCCCC(=O)N(C)CC(=O)O
inactive: [7] | [2] | [3] | [8] | [9] | [5] | [6]
active: [4] 72.6 µM

C[C@]12CC[C@H]3C(=CCc4cc(O)ccc43)[C@@H]1CCC2=O
inactive: [8] | [9] | [5] | [6] | [15]
active: [19] 15.6 µM | [1] 0.284 µM | [4] 9.93 µM | [11] 17.8 µM | [12] 3.5 µM | [13] 2.87 µM | [14] 8.03 µM | [16] 13.7 µM | [17] 0.811 µM

CCCCCCCC/C=C\CCCCCCCC(=O)OCC(O)CO (configuration not stated)
active: [4] 70.9 µM | [9] 71.1 µM | [10] 90.1 µM
inactive: [1] | [2] | [3] | [5] | [6]

CCN(CC)c1ccc(N=Nc2ccccc2)cc1
active: [19] 3.36 µM | [11] 10 µM
inactive: [12] | [13] | [14] | [15] | [16] | [17] | [18]

O=C1C=CC(=O)N1c1ccccc1
inactive: [7] | [1] | [2] | [3] | [5] | [6] | [11] | [12] | [13] | [14] | [15] | [16] | [17] | [18]

CCN(CC)c1ccc(C=O)cc1
active: [19] 15.8 µM | [17] 59.2 µM
inactive: [11] | [12] | [13] | [14] | [15] | [16] | [18]

COCCOCCC[Si](C)(O[Si](C)(C)C)O[Si](C)(C)C
inactive: [7] | [1] | [3] | [8] | [5] | [6]
active: [2] 53.3 µM | [4] 50 µM | [9] 33.2 µM | [10] 90.4 µM
